Assay results published in article PMC12136788.
Residue numbers refer to the chain shown, from its start. Over roughly 5,800 sequences, “enrichment r” has its median near 0.68; the highest 2% begin near 11. The entries come from a sample that favours the highest values as a whole.

T1: UNK ZnF1-6 (called full-length) (human, UniProt Q9C0B0 30-357)
T1 sequence: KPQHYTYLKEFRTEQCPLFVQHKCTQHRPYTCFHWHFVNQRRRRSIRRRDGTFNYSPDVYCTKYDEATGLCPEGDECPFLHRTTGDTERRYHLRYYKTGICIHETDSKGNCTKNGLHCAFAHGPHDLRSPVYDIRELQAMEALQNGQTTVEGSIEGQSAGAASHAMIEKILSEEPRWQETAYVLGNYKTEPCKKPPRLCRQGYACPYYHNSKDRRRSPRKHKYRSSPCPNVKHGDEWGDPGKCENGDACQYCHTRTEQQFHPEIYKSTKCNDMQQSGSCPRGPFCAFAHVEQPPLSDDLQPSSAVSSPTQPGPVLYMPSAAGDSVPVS

B1: chr17:15565482:15566353:-|three_prime_utr|ENSG00000241322|control|control|control (ssRNA)
RNA: GGGAGUUCUACAGUCCGACGAUCCACCCAAAGAAAAAGUCUUGGAAAAUCCCUAUGUCACCUGACCAAUUCCUCCUGACUGUUAGCGCCCUGCAGCACGCCCGUAAUUCCGGGGAAUUUGCCUAUCCCUGUAGGCCCCAAACACAACAGAGGAUUGAGCAUCA
B2: chr16:58599380:58599482:-|5pUTR|ENSG00000125107|unk|FALSE|unique (ssRNA)
RNA: GGGAGUUCUACAGUCCGACGAUCCAGAACAGAGUAAGACCCCUGGUAAAGAAGAACUGAAGAUAUUAUACAGAUACCAGAUAUAGCCUAAUUACAAAGAAAGCAUUAACCUGCCUCUGAGGUGACUAAAGGGGAAUAAUGGUGCAACAGAGGAUUGAGCAUCA
B3: chr12:108645191:108645284:-|3pUTR|ENSG00000110880|msi1_unk|total|mutant (ssRNA)
RNA: GGGAGUUCUACAGUCCGACGAUCUCUUUUUUUUUUUUUUUUUUUAAGCCAUGACAUCCCAGAAGAGGACAGUGAAUUACUCCCCGGUCGGCUCUUACCGAGUGGCCACCGUGUUCUGUCAAAACACUUGCUUCCAUUUUCAGACAACAGAGGAUUGAGCAUCA
B4: chr8:23842113:23842214:-|3pUTR|ENSG00000159167|msi1|total|mutant (ssRNA)
RNA: GGGAGUUCUACAGUCCGACGAUCACUUCCGACAUUUUUGUGCCAUUAUAUUUGCAUUAUGUAUUUAUAAUUUAAAUGAUAUUCCGGUUUUUGGCUGAGUACUGGAAUAAACAGUGAGCAUAUCUGGUAUAUGUCAUUAUUUAUCAACAGAGGAUUGAGCAUCA
B5: chr1:202941098:202941199:-|3pUTR|ENSG00000159346|msi1_unk|total|mutant (ssRNA)
RNA: GGGAGUUCUACAGUCCGACGAUCCCUCCCUUACCCCCAUCCUUAACUUUGUAUCCUGGCUUAUAACAGGCCAUCCAUUUUUGCCGCACACUUUUCAAAAACAAUUAUAUACCCUGGUCCCAUCUUUCCCGGGCCUGGAUCUGCCAACAGAGGAUUGAGCAUCA
B6: chr9:74692981:74693082:+|3pUTR|ENSG00000198963|unk|total|mutant (ssRNA)
RNA: GGGAGUUCUACAGUCCGACGAUCUUUUAUAUUACUUCCGAAUGUAACCGGUUUUUGUCCUUAUUUUAUGUCCUGUAAAUUAUCCGUUCAAUACUGUCCGCAUUCCCGGAUAAUGCACACAUGAUUUCUGAAUGUUUUCUGUAACAACAGAGGAUUGAGCAUCA
B7: chr6:149889094:149889339:-|three_prime_utr|ENSG00000164520|control|control|control (ssRNA)
RNA: GGGAGUUCUACAGUCCGACGAUCGGCAGCUCCCUUUAAAGGUCAAAAGCCUUCCCUGUGUGGGUGUCAGUGUGUGUGUGCGAUAGAAAAUUUGAUUGACUUCUCCGUGGGCUUCCUGUCUGGAGAGUCAGUGAUGGCUAUAAGCAACAGAGGAUUGAGCAUCA
B8: ENSG00000198589:be:win_1801|CDS|ENSG00000198589|bound_else_gene|NA|bound_elsewhere_windowed (ssRNA)
RNA: GGGAGUUCUACAGUCCGACGAUCACAGUCAACAUAUAUAACACCAUUCGGAGAGUUGGAACAGUGCUUCUCAUCAUGCACACGCUGAAGUACUACUACUGGGCAGUGAAUCCUCAGGAUCGAAGUGGUAUCACCCCAAAAGGACAACAGAGGAUUGAGCAUCA
B9: chr21:18281039:18281221:-|CDS|ENSG00000154646|control|control|control (ssRNA)
RNA: GGGAGUUCUACAGUCCGACGAUCACCUCUCCUCAAACAGUCCCUCGAUUAAUAGAUGAAAUUGUCAUAAACCCUCAUUACAAUAGGCGAAGAAAGGACAACGACAUUGCCAUGAUGCAUCUGGAAUUUAAAGUGAAUUACACACAACAGAGGAUUGAGCAUCA
B10: ENSG00000198589:be:win_6551|CDS|ENSG00000198589|bound_else_gene|NA|bound_elsewhere_windowed (ssRNA)
RNA: GGGAGUUCUACAGUCCGACGAUCGACGUAUUUCAUUAGCUAGUCCACGUCAGCUUUUUAAGGCUUCUAAUAUGACCCAGCGAUGGCAACACAGAGAGAUAUCUAAUUUUGAGUACUUGAUGUUUCUCAACACGAUAGCAGGACCAACAGAGGAUUGAGCAUCA
B11: chr20:53567570:53567671:-|3pUTR|ENSG00000171940|unk|FALSE|unique (ssRNA)
RNA: GGGAGUUCUACAGUCCGACGAUCUCACAAGCUGAGCCAUAUGUACAUAAUCUAGAUUUUGUUUUCAUAGUUUUGCACUUUUAUAGCCUAUUUUUGAAGAUUAACACAUUUGCAAGAUGAUUGACUCAAUCUUUGCCUAAUCCACAACAGAGGAUUGAGCAUCA
B12: chr5:52955293:52955406:+|3pUTR|ENSG00000213949|unk|total|mutant (ssRNA)
RNA: GGGAGUUCUACAGUCCGACGAUCUACCAACCAGUGUGAGCUGACUUCAGCACACCACUGAGACAGAUUACACGACCGACAGACCGACCGACCGACCGACCGACCGACCGACCGACCGACCGACCGAUAUUGACCGAGAACAUGCAACAGAGGAUUGAGCAUCA
B13: chr14:103503186:103503248:+|CDS_3pUTR|ENSG00000075413|msi1_unk|FALSE|overlapping (ssRNA)
RNA: GGGAGUUCUACAGUCCGACGAUCUGCUUCCAAAAUUGCCAAUGAGCUAAAGCUGUAACCCAGUGAUUAUGAUGUAAAUUAAGUAGCAAUUAAAGUGUUUUCCUGAACACUGAUGGAAAUGUAUAGAAUAAUAUUUAGGCAAUACAACAGAGGAUUGAGCAUCA
B14: chr11:74334375:74334476:-|3pUTR|ENSG00000165434|msi1|FALSE|unique (ssRNA)
RNA: GGGAGUUCUACAGUCCGACGAUCUUUUUGUUUUAUUUUUAAAAUGUGUAAAACAUCUUUUGUUUUAUAUGCUUUUAAGAAUGUAGAUUGUAAUUUAGGAAAUGGCAUAUAUUCUGCAAAGUGGUAUAAUGUUGUAUAUAUGAACAACAGAGGAUUGAGCAUCA
B15: ENSG00000136451:be:win_1001|CDS|ENSG00000136451|bound_else_gene|NA|bound_elsewhere_windowed (ssRNA)
RNA: GGGAGUUCUACAGUCCGACGAUCACCAAAAGCAGCAGCAGCAGCAGCAGCAGCAGCAGCAGCAGCAGCAACAACAACAACAACAACAUGUGACAAGCUGGCCAGGGAAGCAAGUAGAAACACUGAGACUGUGGGAAGAAGCUGCAACAGAGGAUUGAGCAUCA
B16: chr16:57253408:57253449:+|3pUTR|ENSG00000102931|msi1_unk|FALSE|overlapping (ssRNA)
RNA: GGGAGUUCUACAGUCCGACGAUCUGUGUGGUAGAUUACUUAUCAGAAAACAUAUAUGUCAUCUCUAGAACGAAGAAAAAGCAUAGUAGUUCAAUUCCCAGUGUGUCCCUUUGAUUUUUUUUUUUUAAUAGUAAAAAUAAGAAUCAACAGAGGAUUGAGCAUCA
B17: chr2:206311781:206311882:+|3pUTR|ENSG00000204186|unk|total|mutant (ssRNA)
RNA: GGGAGUUCUACAGUCCGACGAUCCCGUGUUCCGAGUCCUUUCAUUUUAAGAUUCAGAAACAGCCUUUGUCCAACAUUUUCUGCCGAAGAACUUCAUCUUAAUUUAUGUCACAAAAUAAUUCCGCACCGUAUACCGAAUUUUGUCAACAGAGGAUUGAGCAUCA
B18: chr5:52955293:52955406:+|3pUTR|ENSG00000213949|unk|FALSE|unique (ssRNA)
RNA: GGGAGUUCUACAGUCCGACGAUCUACCAACCAGUGUGAGCUGACUUCAGCACACCACUGAGACAGAUUACACGAUAGACAGAUAGAUAGAUAGAUAGAUAGAUAGAUAGAUAGAUAGAUAGAUAGAUAUUGAUAGAGAACAUGCAACAGAGGAUUGAGCAUCA
B19: chr12:98549714:98549829:+|3pUTR|ENSG00000120802|unk|FALSE|unique (ssRNA)
RNA: GGGAGUUCUACAGUCCGACGAUCGAAGAUGUAUAUUUAGACCAGCACACAAUUUUGAUUUCAAUUAGCCUUAUUCUAAUAUUUAGCUUUUAGAUCUUUCAUACACAUUUUCACGUACUUUGCAAUUGAGACCAGAAAGACUUGCAACAGAGGAUUGAGCAUCA
B20: chr2:206311781:206311882:+|3pUTR|ENSG00000204186|unk|FALSE|unique (ssRNA)
RNA: B17 RNA with C24U, C25A, C31U, C32A, C83U, C84A, C121U, C122A, C133U, C134A
B21: chr12:76029359:76029534:-|3pUTR|ENSG00000139289|msi1|FALSE|unique (ssRNA)
RNA: GGGAGUUCUACAGUCCGACGAUCAGAAGUUUAAAAAGCUAAAAGUUAAAAAUGGUGUAAUUAUGAAAAUCUAACACUCAAGAUAGUUUCUAAAAGGAAAUCAGUAGUUAAGGAUACCUGAUUUCAAAAUAUUUAAAGCAUAACCAACAGAGGAUUGAGCAUCA

Target: T1, UNK ZnF1-6 (called full-length)
Test: nsRBNS (natural sequence RNA bind-n-seq); RBNS binding buffer (assumed for nsRBNS): 25 mM Tris pH 7.5, 150 mM KCl, 3 mM MgCl2, 0.01% Triton X-100, 500 ug/ml BSA, 20 U/ml SUPERase-In, 4 C; UNK is unkempt and MSI1 is Musashi-1; names of the RNAs are library labels; protein concentration not given here; high values mean tight binding

Compared with B1, B2 is lower in binding signal: 0.988 enrichment R for the first, 0.956 enrichment R for the second.

Going from B3 to B4, the binding signal falls from 4.25 enrichment R to 0.575 enrichment R.

Going from B5 to B6, the binding signal falls from 2.09 enrichment R to 0.468 enrichment R.

Going from B7 to B8, the binding signal falls from 0.908 enrichment R to 0.542 enrichment R.

Going from B9 to B10, the binding signal falls from 0.684 enrichment R to 0.548 enrichment R.

Compared with B11, B12 is lower in binding signal: 3.86 enrichment R for the first, 0.427 enrichment R for the second.

Compared with B13, B14 is lower in binding signal: 11.1 enrichment R for the first, 3.22 enrichment R for the second.

First: B15
Second: B16
The binding signal of the first is lower: 0.905 enrichment R for the first, 1.9 enrichment R for the second.

First: B17
Second: B18
The binding signal of the first is lower: 0.453 enrichment R for the first, 24.7 enrichment R for the second.

Going from B19 to B20, the binding signal falls from 32.9 enrichment R to 11.6 enrichment R.

For B21, the binding signal was 1.92 enrichment R.
